Assay results reported in PubChem BioAssay (NCI).
This is part of a sample that, as a whole, favours compounds with a hit. Of some 83,000 tested, about 20% had one in any assay.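 Note: values are percent growth. 100 is the growth of untreated cells, values between 100 and 0 indicate rising inhibition; between -100 and 0 indicates cell death.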 Activity calls are given as the source filed them. Rule for the calls: active = growth percent below 10; inactive = the rest.

Experiments:
Experiment in all cases: NCI-60 one-dose screen, 48 h (100 = growth as untreated, 0 = no growth, -100 = all killed)
Conditions in all cases: 10 µM unless noted
SR leukemia = system: SR leukemia
RPMI-8226 leukemia = system: RPMI-8226 leukemia
OVCAR-8 ovarian = system: OVCAR-8 ovarian
OVCAR-5 ovarian = system: OVCAR-5 ovarian
OVCAR-4 ovarian = system: OVCAR-4 ovarian
SK-OV-3 ovarian = system: SK-OV-3 ovarian
IGROV1 ovarian = system: IGROV1 ovarian
OVCAR-3 ovarian = system: OVCAR-3 ovarian
HS 578T breast = system: HS 578T breast
NCI/ADR-RES ovarian = system: NCI/ADR-RES ovarian
T-47D breast = system: T-47D breast
BT-549 breast = system: BT-549 breast
MDA-MB-435 melanoma = system: MDA-MB-435 melanoma
SW-620 colon = system: SW-620 colon
MCF7 breast = system: MCF7 breast
HCT-116 colon = system: HCT-116 colon
HCC-2998 colon = system: HCC-2998 colon
KM12 colon = system: KM12 colon

Measured: growth

CN(C)CCCOc1c(Br)cc(/C=C/C(=O)N(C)CCc2cc(Br)c(OCCCN(C)C)c(Br)c2)cc1Br
inactive: OVCAR-8 ovarian 30.7% | OVCAR-5 ovarian 79.1% | OVCAR-4 ovarian 79.7% | SK-OV-3 ovarian 102% | IGROV1 ovarian 48.2% | OVCAR-3 ovarian 75.7% | HS 578T breast 75.7% | NCI/ADR-RES ovarian 56.6% | T-47D breast 92.8% | BT-549 breast 76.5% | MDA-MB-435 melanoma 19.8% | SW-620 colon 32% | MCF7 breast 32.5% | HCT-116 colon 12.1% | HCC-2998 colon 73% | KM12 colon 47.7%
active: SR leukemia -34.5% | RPMI-8226 leukemia -23.6%

Cc1c(NC(=O)c2sc3nc4c(cc3c2N)CN(Cc2ccccc2)CC4)cccc1C(F)(F)F
inactive: SR leukemia 20.1% | RPMI-8226 leukemia 36.3% | OVCAR-8 ovarian 63.1% | OVCAR-5 ovarian 79.6% | OVCAR-4 ovarian 60% | SK-OV-3 ovarian 77.8% | IGROV1 ovarian 51% | HS 578T breast 31% | NCI/ADR-RES ovarian 43.7% | T-47D breast 48.9% | BT-549 breast 49.2% | MDA-MB-435 melanoma 13.1% | SW-620 colon 19.3% | MCF7 breast 16.4% | HCT-116 colon 19.5% | HCC-2998 colon 64.7% | KM12 colon 27%
active: OVCAR-3 ovarian 6.31%

c1ccc(-c2nc3sc(C(c4ccccc4)c4ccccc4)nn3c2-c2ccccc2)cc1
inactive: SR leukemia 80.6% | RPMI-8226 leukemia 108% | OVCAR-8 ovarian 104% | OVCAR-5 ovarian 103% | OVCAR-4 ovarian 103% | SK-OV-3 ovarian 94.7% | IGROV1 ovarian 86.4% | OVCAR-3 ovarian 100% | HS 578T breast 106% | NCI/ADR-RES ovarian 95.3% | T-47D breast 92.6% | BT-549 breast 96% | MDA-MB-435 melanoma 98.9% | SW-620 colon 91.6% | MCF7 breast 90.8% | HCT-116 colon 84% | HCC-2998 colon 109% | KM12 colon 96.1%

C=C1C(=O)O[C@H]2[C@H]1CC/C(COC(=O)c1ccc3ccccc3c1)=C\CC[C@@]1(C)O[C@@H]21
inactive: SK-OV-3 ovarian 82.6% | HCC-2998 colon 42% | KM12 colon 32.8%
active: SR leukemia -19.4% | RPMI-8226 leukemia -39.3% | OVCAR-8 ovarian -21.4% | OVCAR-5 ovarian -52.9% | OVCAR-4 ovarian -36.7% | IGROV1 ovarian -75.1% | OVCAR-3 ovarian -93.1% | HS 578T breast 3.13% | NCI/ADR-RES ovarian -37.7% | T-47D breast -55.2% | BT-549 breast -55.2% | MDA-MB-435 melanoma -73.8% | SW-620 colon -37.9% | MCF7 breast -36.1% | HCT-116 colon -90.6%

CCN(CC)CCNCC(O)Cc1ccc(OC)cc1 (stereo unspecified)
inactive: SR leukemia 88.2% | RPMI-8226 leukemia 98.1% | OVCAR-8 ovarian 89.9% | OVCAR-5 ovarian 113% | OVCAR-4 ovarian 120% | SK-OV-3 ovarian 92.3% | IGROV1 ovarian 111% | OVCAR-3 ovarian 108% | HS 578T breast 95.8% | NCI/ADR-RES ovarian 107% | T-47D breast 91.5% | BT-549 breast 83.9% | MDA-MB-435 melanoma 108% | SW-620 colon 103% | MCF7 breast 103% | HCT-116 colon 82.4% | HCC-2998 colon 101% | KM12 colon 106%

CCCCOc1nc2ccc(Cl)cc2cc1/C=C/C(=O)/C=C/c1ccc(OC)cc1
inactive: SR leukemia 76.2% | OVCAR-8 ovarian 96.2% | OVCAR-5 ovarian 122% | OVCAR-4 ovarian 103% | SK-OV-3 ovarian 110% | IGROV1 ovarian 93.2% | OVCAR-3 ovarian 98.2% | HS 578T breast 107% | NCI/ADR-RES ovarian 107% | T-47D breast 86.8% | BT-549 breast 93.6% | SW-620 colon 107% | MCF7 breast 30.7% | HCC-2998 colon 92.7% | KM12 colon 84%
active: RPMI-8226 leukemia 8.93% | MDA-MB-435 melanoma 9.64% | HCT-116 colon -25.4%

O=C(c1ccccc1)[C@H]1[C@@H]2CCCN2[C@]2(C(=O)Nc3ccc(F)cc32)[C@]12C(=O)Nc1ccccc12
inactive: SR leukemia 85.2% | RPMI-8226 leukemia 71.2% | OVCAR-8 ovarian 88.8% | OVCAR-5 ovarian 91.7% | OVCAR-4 ovarian 81.6% | SK-OV-3 ovarian 83.8% | IGROV1 ovarian 81.3% | OVCAR-3 ovarian 83.7% | HS 578T breast 96.1% | NCI/ADR-RES ovarian 96.7% | T-47D breast 65.6% | BT-549 breast 91.6% | MDA-MB-435 melanoma 92% | SW-620 colon 97.8% | MCF7 breast 82.5% | HCT-116 colon 76.5% | HCC-2998 colon 101% | KM12 colon 94.1%

Clc1ccc2c(NCCNc3nc(Cl)nc4ccccc34)ccnc2c1
inactive: NCI/ADR-RES ovarian 38.5%
active: SR leukemia -27.3% | RPMI-8226 leukemia -50.7% | OVCAR-8 ovarian -62.5% | OVCAR-5 ovarian -49.9% | OVCAR-4 ovarian -72% | SK-OV-3 ovarian -80.4% | IGROV1 ovarian -85% | OVCAR-3 ovarian -78% | HS 578T breast -41.9% | T-47D breast -63.6% | BT-549 breast -65.6% | MDA-MB-435 melanoma -89.4% | SW-620 colon -77.1% | MCF7 breast -63.8% | HCT-116 colon -96.7% | HCC-2998 colon -64.1% | KM12 colon -76.5%

NC(=S)NNC1CCCCC1
inactive: SR leukemia 99.1% | RPMI-8226 leukemia 93.9% | OVCAR-8 ovarian 91.2% | OVCAR-5 ovarian 102% | OVCAR-4 ovarian 91.1% | SK-OV-3 ovarian 93.3% | IGROV1 ovarian 96.4% | OVCAR-3 ovarian 110% | HS 578T breast 101% | NCI/ADR-RES ovarian 101% | T-47D breast 80% | BT-549 breast 88.4% | MDA-MB-435 melanoma 106% | SW-620 colon 99.7% | MCF7 breast 88.8% | HCT-116 colon 91.8% | HCC-2998 colon 100% | KM12 colon 99.9%

CCc1c(C)c2cc3nc(NCc4ccccc4)oc3c(C)c2oc1=O
inactive: SR leukemia 73.5% | RPMI-8226 leukemia 71.6% | OVCAR-8 ovarian 62.5% | OVCAR-5 ovarian 89.7% | OVCAR-4 ovarian 33.9% | SK-OV-3 ovarian 39.5% | IGROV1 ovarian 76.2% | OVCAR-3 ovarian 87% | HS 578T breast 67.1% | NCI/ADR-RES ovarian 51.2% | T-47D breast 47.2% | BT-549 breast 32.6% | MDA-MB-435 melanoma 47.7% | SW-620 colon 95.8% | MCF7 breast 73.1% | HCT-116 colon 57.2% | HCC-2998 colon 79.6% | KM12 colon 83.5%

CC(C)(C)OC(=O)NCc1cccc(N=C=S)c1
inactive: OVCAR-8 ovarian 64.4% | OVCAR-5 ovarian 65.2% | OVCAR-4 ovarian 57.1% | SK-OV-3 ovarian 88.2% | IGROV1 ovarian 43.1% | OVCAR-3 ovarian 60.1% | HS 578T breast 66.1% | NCI/ADR-RES ovarian 71.3% | T-47D breast 11.2% | BT-549 breast 10.3% | MDA-MB-435 melanoma 51% | SW-620 colon 60.2% | MCF7 breast 29.5% | HCT-116 colon 56.2% | HCC-2998 colon 57% | KM12 colon 51.6%
active: SR leukemia -4.27% | RPMI-8226 leukemia -38.9%

CCCCCn1ncc(-c2c(O)c(O)cc3c(O)c(-c4c(C)cc5c(-c6cnn(CCCCC)n6)c(O)c(O)cc5c4O)c(C)cc23)n1
active: SR leukemia -29.1% | RPMI-8226 leukemia 0.346% | OVCAR-8 ovarian 8.04% | SK-OV-3 ovarian -0.985% | OVCAR-3 ovarian 8.42% | NCI/ADR-RES ovarian 2.37% | T-47D breast -5.48% | BT-549 breast 7.18% | MCF7 breast 4.84% | HCT-116 colon 3.24% | HCC-2998 colon 0.112% | KM12 colon 4.29%
inactive: OVCAR-5 ovarian 32.3% | OVCAR-4 ovarian 34.6% | IGROV1 ovarian 13.2% | HS 578T breast 31% | MDA-MB-435 melanoma 17.1% | SW-620 colon 18.5%

Cc1[nH]n(C(=O)c2ccncc2)c(=O)c1N=Nc1ccc(S(=O)(=O)Nc2ccncn2)cc1
inactive: SR leukemia 78.1% | RPMI-8226 leukemia 60.1% | OVCAR-8 ovarian 104% | OVCAR-5 ovarian 114% | OVCAR-4 ovarian 103% | SK-OV-3 ovarian 111% | IGROV1 ovarian 101% | OVCAR-3 ovarian 106% | HS 578T breast 96.7% | NCI/ADR-RES ovarian 114% | T-47D breast 113% | BT-549 breast 127% | MDA-MB-435 melanoma 117% | SW-620 colon 108% | MCF7 breast 102% | HCT-116 colon 92.6% | HCC-2998 colon 113% | KM12 colon 109%

CCCCOc1c(N)cccc1C(=O)OCCN(CC)CC
inactive: SR leukemia 83.9% | RPMI-8226 leukemia 123% | OVCAR-8 ovarian 92.8% | OVCAR-5 ovarian 113% | OVCAR-4 ovarian 107% | SK-OV-3 ovarian 108% | IGROV1 ovarian 104% | OVCAR-3 ovarian 101% | HS 578T breast 102% | NCI/ADR-RES ovarian 106% | T-47D breast 93.3% | BT-549 breast 93.6% | MDA-MB-435 melanoma 111% | SW-620 colon 102% | MCF7 breast 103% | HCT-116 colon 79.2% | HCC-2998 colon 90.2% | KM12 colon 102%

CN(CCNCc1ccccn1)CCNCc1ccccn1
inactive: RPMI-8226 leukemia 18.9% | OVCAR-8 ovarian 13.5% | IGROV1 ovarian 26.9% | HS 578T breast 48.9%
active: SR leukemia 9.92% | OVCAR-5 ovarian -1.39% | OVCAR-4 ovarian -17.3% | SK-OV-3 ovarian -23% | OVCAR-3 ovarian -37.1% | NCI/ADR-RES ovarian 4.32% | T-47D breast 0.513% | BT-549 breast -2.61% | MDA-MB-435 melanoma -30.7% | SW-620 colon 4.13% | MCF7 breast 6.52% | HCT-116 colon -25.2% | HCC-2998 colon -46.8% | KM12 colon -0.112%

CN(C)CCNc1nc2ccccc2c2c(=O)c3ccccc3sc12
inactive: OVCAR-8 ovarian 14.6% | OVCAR-5 ovarian 46% | OVCAR-4 ovarian 38.4% | SK-OV-3 ovarian 31.5% | IGROV1 ovarian 28.5% | OVCAR-3 ovarian 31.2% | HS 578T breast 30.3% | NCI/ADR-RES ovarian 20.9% | T-47D breast 49% | BT-549 breast 74.4% | KM12 colon 18.5%
active: SR leukemia -18.1% | RPMI-8226 leukemia -8.02% | MDA-MB-435 melanoma 8.44% | SW-620 colon -54% | MCF7 breast -46.9% | HCT-116 colon -9.31% | HCC-2998 colon -11.3%

Cc1cc(-c2ccccc2)nc2ccccc12
inactive: SR leukemia 97.1% | RPMI-8226 leukemia 83.3% | OVCAR-8 ovarian 98.1% | OVCAR-5 ovarian 115% | OVCAR-4 ovarian 90.1% | SK-OV-3 ovarian 74.9% | IGROV1 ovarian 92.5% | OVCAR-3 ovarian 105% | HS 578T breast 97.3% | NCI/ADR-RES ovarian 102% | T-47D breast 99.4% | BT-549 breast 108% | MDA-MB-435 melanoma 109% | SW-620 colon 102% | MCF7 breast 65.1% | HCT-116 colon 99.7% | HCC-2998 colon 106% | KM12 colon 106%
